Measurements taken from PubChem BioAssay (NCATS).
Results filed as inconclusive are left out. Activity calls are given as the source filed them. Calls come from the whole dose curve; as a rule, active = well fitted curve in the direction sought with a large enough effect; inconclusive = small, poorly fitted or top-dose-only effect, or another doubt; inactive = no such curve, though single readings can be large; an effect the other way counts as inactive or inconclusive.

Tests used:
[1] = Quantitative High-Throughput drug screen in 47 multiple myeloma cell lines against the NCATS MIPE library collection: MMM1_PLB cell viability assay (AID 1918976); note: potency is the fitted concentration of half-maximal effect; nearly all actives have a fitted effect of over 35% in size
How it was run: (§1)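 MIPE 4.0 approved/investigational drugs; 500 cells/well; 48 h 37 °C humidified 5% CO2; CTG luminescence readout; DMSO = 100%, media = 0% viability.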

[2] = Quantitative High-Throughput drug screen in 47 multiple myeloma cell lines against the NCATS MIPE library collection: MOLP8_DSMZ cell viability assay (AID 1918977); note: nearly all actives have a fitted effect of over 45% in size
How it was run: as §1

[3] = Quantitative High-Throughput drug screen in 47 multiple myeloma cell lines against the NCATS MIPE library collection: NCIH929_DSMZ cell viability assay (AID 1918978); note: nearly all actives have a fitted effect of over 35% in size; note: potency is the fitted concentration of half-maximal effect
How it was run: as §1

[4] = Quantitative High-Throughput drug screen in 47 multiple myeloma cell lines against the NCATS MIPE library collection: OCIMY1_PLB cell viability assay (AID 1918979); note: series mostly up to about 46 µM; nearly all actives have a fitted effect of over 35% in size
How it was run: as §1

[5] = Quantitative High-Throughput drug screen in 47 multiple myeloma cell lines against the NCATS MIPE library collection: MM1R_ATCC cell viability assay (AID 1918981); note: nearly all actives have a fitted effect of over 35% in size; note: potency is the fitted concentration of half-maximal effect
How it was run: as §1

[6] = Quantitative High-Throughput drug screen in 47 multiple myeloma cell lines against the NCATS MIPE library collection: LP1_DSMZ cell viability assay (AID 1918982); note: nearly all actives have a fitted effect of over 35% in size
How it was run: as §1

[7] = Quantitative High-Throughput drug screen in 47 multiple myeloma cell lines against the NCATS MIPE library collection: OPM1_PLB cell viability assay (AID 1918989); note: nearly all actives have a fitted effect of over 40% in size; note: potency is the fitted concentration of half-maximal effect
How it was run: as §1

[8] = Quantitative High-Throughput drug screen in 47 multiple myeloma cell lines against the NCATS MIPE library collection: KMS26_JCRB cell viability assay (AID 1918975); note: nearly all actives have a fitted effect of over 45% in size
How it was run: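 Myeloma cells (500 per well) were exposed to MIPE 4.0 compounds by pin transfer and incubated 48 hours at 37C, 5% CO2. Viability was read as ATP by CellTiter-Glo luminescence, normalised to DMSO (100%) and media-only (0%) wells.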

[9] = Quantitative High-Throughput drug screen in 47 multiple myeloma cell lines against the NCATS MIPE library collection: KMS28PE_JCRB cell viability assay (AID 1918983); note: nearly all actives have a fitted effect of over 35% in size
How it was run: as §1

[10] = Quantitative High-Throughput drug screen in 47 multiple myeloma cell lines against the NCATS MIPE library collection: KMS34_JCRB cell viability assay (AID 1918985); note: nearly all actives have a fitted effect of over 40% in size
How it was run: as §1

[11] = Quantitative High-Throughput drug screen in 47 multiple myeloma cell lines against the NCATS MIPE library collection: SKMM1_PLB cell viability assay (AID 1919863); details: SKMM1 myeloma viability, CellTiter-Glo ATP, 48 h; viability: hits give low values
How it was run: as §1

[12] = Quantitative High-Throughput drug screen in 47 multiple myeloma cell lines against the NCATS MIPE library collection: XG6_PLB cell viability assay (AID 1919865); note: nearly all actives have a fitted effect of over 40% in size; note: potency is the fitted concentration of half-maximal effect
How it was run: as §1

[13] = Quantitative High-Throughput drug screen in 47 multiple myeloma cell lines against the NCATS MIPE library collection: XG1_PLB cell viability assay (AID 1919866); note: nearly all actives have a fitted effect of over 35% in size; note: potency is the fitted concentration of half-maximal effect
How it was run: as §1

[14] = Quantitative High-Throughput drug screen in 47 multiple myeloma cell lines against the NCATS MIPE library collection: OCIMY7_PLB cell viability assay (AID 1918987); note: nearly all actives have a fitted effect of over 65% in size; note: potency is the fitted concentration of half-maximal effect
How it was run: as §1

[15] = Quantitative High-Throughput drug screen in 47 multiple myeloma cell lines against the NCATS MIPE library collection: UTMC2_PLB cell viability assay (AID 1919868); note: nearly all actives have a fitted effect of over 55% in size
How it was run: as §1

[16] = Quantitative High-Throughput drug screen in 47 multiple myeloma cell lines against the NCATS MIPE library collection: U266_ATCC cell viability assay (AID 1919864); note: nearly all actives have a fitted effect of over 35% in size
How it was run: as §1

[17] = Quantitative High-Throughput drug screen in 47 multiple myeloma cell lines against the NCATS MIPE library collection: VP6_DJ cell viability assay (AID 1919867); note: nearly all actives have a fitted effect of over 40% in size; note: potency is the fitted concentration of half-maximal effect
How it was run: as §1

[18] = Quantitative High-Throughput drug screen in 47 multiple myeloma cell lines against the NCATS MIPE library collection: OCIMY5_PLB cell viability assay (AID 1918988); note: nearly all actives have a fitted effect of over 65% in size; note: potency is the fitted concentration of half-maximal effect
How it was run: as §1

Cc1ccc(C(=O)Nc2ccc(S(=O)(=O)O)c3cc(S(=O)(=O)O)cc(S(=O)(=O)O)c23)cc1NC(=O)c1cccc(NC(=O)Nc2cccc(C(=O)Nc3cc(C(=O)Nc4ccc(S(=O)(=O)O)c5cc(S(=O)(=O)O)cc(S(=O)(=O)O)c45)ccc3C)c2)c1
active: Potency [1] 0.0372 µM | Potency [7] 0.833 µM
inactive: Potency [2] | Potency [3] | Potency [4] | Potency [5] | Potency [6]

Cc1ccccc1N1C(=O)c2cc(S(N)(=O)=O)c(Cl)cc2NC1C (stereo unspecified)
inactive: Potency [8] | Potency [3] | Potency [4] | Potency [5] | Potency [6] | Potency [9] | Potency [10] | Potency [7] | viability [11] 117% | Potency [12] | Potency [13]

CC[N+](CC)(CC)CCOc1cccc(OCC[N+](CC)(CC)CC)c1OCC[N+](CC)(CC)CC
inactive: Potency [8] | Potency [3] | Potency [4] | Potency [5] | Potency [6] | Potency [9] | Potency [10] | Potency [14] | Potency [7] | viability [11] 112% | Potency [12] | Potency [13] | Potency [15]

COc1nc(C)nc(Cl)c1NC1=NCCN1
inactive: Potency [8] | Potency [5] | Potency [6] | Potency [9] | Potency [7]
active: Potency [3] 10.5 µM | Potency [14] 18.7 µM

Nc1ccn([C@H]2CC[C@@H](CO)O2)c(=O)n1
active: Potency [14] 13.2 µM | Potency [12] 10.5 µM
inactive: Potency [8] | Potency [2] | Potency [9] | viability [11] 109% | Potency [16]

Cc1cc(C(C)(C)C)cc(C)c1CC1=NCCN1
inactive: Potency [8] | Potency [2] | Potency [3] | Potency [5] | Potency [9] | Potency [10] | Potency [14] | Potency [7] | viability [11] 116% | Potency [16] | Potency [13] | Potency [15]

O=C(C1CCCCC1)N1CC(=O)N2CCc3ccccc3C2C1 (stereo unspecified)
active: Potency [12] 20.9 µM | Potency [13] 16.6 µM
inactive: Potency [8] | Potency [2] | Potency [4] | Potency [5] | Potency [6] | Potency [9] | Potency [10] | Potency [7] | Potency [17]

CC(C(=O)O)c1cccc(C(=O)c2ccccc2)c1 (stereo unspecified)
inactive: Potency [2] | Potency [4] | Potency [6] | Potency [9] | Potency [10] | Potency [14] | viability [11] 106%
active: Potency [1] 0.833 µM | Potency [3] 13.2 µM | Potency [5] 23.5 µM | Potency [18] 20.9 µM | Potency [12] 13.2 µM | Potency [13] 14.8 µM | Potency [17] 14.8 µM

CCOC(=O)C(C)(C)Oc1ccc(Cl)cc1
inactive: Potency [2] | Potency [3] | Potency [4] | Potency [6] | Potency [9] | Potency [18] | Potency [7] | viability [11] 104%
active: Potency [1] 7.43 µM
